Assay results taken from PubChem BioAssay (NCI).
Several values for one entry are separate records, joined by “and”; a condition that tells them apart may be missing. Identical values can stand only once. This is part of a sample that, as a whole, favours compounds with a hit. Of some 79,000 tested, about 15% had one in any assay. Where a structure was tested more than once in an assay, its records may differ in their call. Activity calls are given as the source filed them. Cut-off read from the data, not from the text of the source: active = growth inhibition above about 70%; inactive = the rest.

Experiments:
[1] = NCI Yeast Anticancer Drug Screen. Data for the rad50 strain (AID 155);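 note: 0% = growth of vehicle-only cultures of the same strain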; conditions: S. cerevisiae rad50 strain growth inhibition, stronger effect = higher value
Method in brief: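 Yeast carrying a defined DNA repair defect were exposed to test compounds, and growth was compared with vehicle-treated controls to give percent inhibition.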

[2] = NCI Yeast Anticancer Drug Screen. Data for the mec2-1 strain (AID 157); conditions: S. cerevisiae mec2-1 strain, stronger effect = higher value
Method in brief: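 Using mec2-1 yeast: add compound, measure growth, express inhibition versus vehicle-treated cultures.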

[3] = NCI Yeast Anticancer Drug Screen. Data for the sgs1 mgt1 strain (AID 161);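 note: 0% = growth of cultures given vehicle only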; conditions: S. cerevisiae sgs1 mgt1 strain, stronger effect = higher value
Method in brief: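 Growth of a repair-deficient yeast mutant was monitored after compound treatment and expressed as inhibition relative to vehicle-treated cultures.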

[4] = NCI Yeast Anticancer Drug Screen. Data for the cln2 rad14 strain (AID 165);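 note: 0% = growth equal to vehicle treated cultures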; conditions: S. cerevisiae cln2 rad14 strain, stronger effect = higher value
Method in brief: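 Yeast strain cln2 rad14, bearing defects in cell cycle control and DNA repair, serves as the test system; values reflect growth inhibition compared with vehicle.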

[5] = NCI Yeast Anticancer Drug Screen. Data for the bub3 strain (AID 167); conditions: S. cerevisiae bub3 mutant strain, stronger effect = higher value
Method in brief: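 Compounds were applied to a genetically altered yeast strain carrying a cell-cycle control defect. Growth inhibition was scored against vehicle-treated controls.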

[6] = NCI Yeast Anticancer Drug Screen. Data for the mlh1 rad18 strain (AID 175); conditions: S. cerevisiae mlh1 rad18 strain growth inhibition, stronger effect = higher value
Method in brief: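 Steps: expose repair-defective yeast to compound; measure growth; express inhibition against vehicle-treated controls.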

[7] = at 5.0 µM (retest, dose inferred, filed as 0.5)
[8] = at 50.0 µM (retest, dose inferred, filed as 5.0)

Compound | growth inhibition [1, 7] | growth inhibition [1, 8] | growth inhibition ([1]; at 50.0 µM) | growth inhibition [2, 7] | growth inhibition [2, 8] | growth inhibition ([2]; at 50.0 µM) | growth inhibition [3, 7] | growth inhibition [3, 8] | growth inhibition ([3]; at 50.0 µM) | growth inhibition [4, 7] | growth inhibition [4, 8] | growth inhibition ([4]; at 50.0 µM) | growth inhibition [5, 7] | growth inhibition [5, 8] | growth inhibition ([5]; at 50.0 µM) | growth inhibition [6, 7] | growth inhibition [6, 8] | growth inhibition ([6]; at 50.0 µM)
CC(=O)c1ccc2ccc3ccc(O)cc3c2c1 | 1% (inactive) | 97% (active) | 88.5% (active) | 11% (inactive) | 97% (active) | 80.5% (active) | 2% (inactive) | 96% (active) | 82.2% (active) | -5% (inactive) | 97% (active) | 72.8% (active) | -27% (inactive) | 98% (active) | 90.2% (active) | 6% (inactive) | 97% (active) | 89.2% (active)
CCCCCCCCCCCCCCCCOP(=O)(O)OCC(NC(C)=O)C(=O)O (stereo not given) | -2% (inactive) | 100% (active) | 99.2% (active) | 17% (inactive) | 100% (active) | 99.5% (active) | 4% (inactive) | 95% (active) | 99.3% (active) | 37% (inactive) | 99% (active) | 99.3% (active) | 1% (inactive) | 97% (active) | 99.5% (active) | -1% (inactive) | 99% (active) | 99.4% (active)
c1ccc2c(c1)CNc1ccccc1-2 | 4% (inactive) | 58% (inactive) | 48% (inactive) | -10% (inactive) | 21% (inactive) | 42.7% (inactive) | 0% (inactive) | 66% (inactive) | 83.5% (active) | 6% (inactive) | 16% (inactive) | 7.4% (inactive) | 47% (inactive) | 60% (inactive) | 85.5% (active) | 3% (inactive) | 45% (inactive) | 92.1% (active)
c1ccc(-c2cnc(-c3ccc(-c4ncc(-c5ccccc5)o4)cc3)o2)cc1 | -13% (inactive) | -8% (inactive) | -8.4% (inactive) | -6% (inactive) | -17% (inactive) | -27.4% (inactive) | -23% (inactive) | -11% (inactive) | -47.8% (inactive) | -11% (inactive) | -10% (inactive) | 91% (active) | 0% (inactive) | 5% (inactive) | -32.6% (inactive) | 5% (inactive) | -10% (inactive) | -20.6% (inactive)
COC(=O)C(CC(C)=O)CS(=O)(=O)CC(=O)C(=O)Nc1cccc([N+](=O)[O-])c1 (stereo not given) | 4% (inactive) | 98% (active) | 99.5% (active) | 3% (inactive) | 99% (active) | 99.5% (active) | 7% (inactive) | 99% (active) | 99.2% (active) | 3% (inactive) | 98% (active) | 98.2% (active) | 5% (inactive) | 98% (active) | 99.2% (active) | -2% (inactive) | 98% (active) | 99.2% (active)
O=S(=O)(CC(Cl)c1ccccc1)c1nc2ccccc2s1 (stereo not given) | -7% (inactive) | -7% (inactive) | 69.5% (inactive) | 2% (inactive) | 2% (inactive) | 79.1% (active) | 9% (inactive) | 9% (inactive) | 72.7% (active) | -14% (inactive) | -14% (inactive) | 43.2% (inactive) | -30% (inactive) | -30% (inactive) | 71.4% (active) | -13% (inactive) | -13% (inactive) | 47% (inactive)
CCCCN(CCCC)C(Cl)=Nc1ccccc1 | 35% (inactive) | 32% (inactive) | 80.9% (active) | 29% (inactive) | 24% (inactive) | 87.1% (active) | 31% (inactive) | 30% (inactive) | 88.2% (active) | 17% (inactive) | 19% (inactive) | 81% (active) | 33% (inactive) | 38% (inactive) | 82.4% (active) | 39% (inactive) | 57% (inactive) | 77.4% (active)
OC(c1nc2ccccc2[nH]1)C(O)C(O)C(O)c1nc2ccccc2[nH]1 (stereo not given) | -2% (inactive) | -28% (inactive) | -8.95% (inactive) and 19.2% (inactive) | -25% (inactive) | -18% (inactive) | -15.1% (inactive) and 2.95% (inactive) | -20% (inactive) | 1% (inactive) | -18.4% (inactive) and 17.9% (inactive) | 0% (inactive) | -3% (inactive) | 2.25% (inactive) and -6.8% (inactive) | -15% (inactive) | -28% (inactive) | -38.5% (inactive) and 44.8% (inactive) | -22% (inactive) | -49% (inactive) | 2.85% (inactive) and 22% (inactive)
Clc1c(C(Cl)(Cl)Cl)nsc1N1CCCCC1 | 17% (inactive) | 58% (inactive) | 50.6% (inactive) | 16% (inactive) | 51% (inactive) | 23.1% (inactive) | -3% (inactive) | 39% (inactive) | 33.1% (inactive) | 17% (inactive) | 10% (inactive) | 28% (inactive) | 1% (inactive) | 18% (inactive) | 51.4% (inactive) | 18% (inactive) | 84% (active) | 46.7% (inactive)
c1ccc(CSC(SCc2ccccc2)(c2ccccc2)c2ccccc2)cc1 | 30% (inactive) | 88% (active) | 14.4% (inactive) and 72% (active) | 13% (inactive) | 93% (active) | 5.7% (inactive) and 63.5% (inactive) | 2% (inactive) | 90% (active) | 14.8% (inactive) and 76.8% (active) | 11% (inactive) | 87% (active) | 18.2% (inactive) and 65.3% (inactive) | -16% (inactive) | 83% (active) | 15.4% (inactive) and 74.8% (active) | 22% (inactive) | 92% (active) | 13.7% (inactive) and 81.3% (active)
CC1C[C@]2(C)C(=O)Nc3ccccc3[C@@H]2Nc2ccccc21 (stereo not given in full) | 6% (inactive) | 36% (inactive) | 91.1% (active) | 10% (inactive) | 30% (inactive) | 93.8% (active) | 22% (inactive) | 14% (inactive) | 93.2% (active) | -6% (inactive) | 57% (inactive) | 89.5% (active) | 20% (inactive) | 73% (active) | 91.5% (active) | 16% (inactive) | 43% (inactive) | 89.2% (active)
CN(C)Cc1c(O)ccc2ccccc12 | 2% (inactive) | 89% (active) | -32.9% (inactive) and 45% (inactive) | 1% (inactive) | 98% (active) | -33% (inactive) and 90.2% (active) | 2% (inactive) | 97% (active) | -52.2% (inactive) and 43.4% (inactive) | -6% (inactive) | 96% (active) | -18.8% (inactive) and 85.1% (active) | 0% (inactive) | 97% (active) | -32.4% (inactive) and 23.8% (inactive) | 2% (inactive) | 99% (active) | -32.2% (inactive) and 39.2% (inactive)
CC(=O)/C(=C\c1ccc(Cl)c(Cl)c1)C(=O)CCN(C)C | 13% (inactive) and 6% (inactive) | 42% (inactive) and 30% (inactive) | 49.2% (inactive) and 56% (inactive) | 13% (inactive) and -8% (inactive) | 43% (inactive) and 26% (inactive) | 78.2% (active) and 42.8% (inactive) | 22% (inactive) and 9% (inactive) | 45% (inactive) and 50% (inactive) | 58.6% (inactive) and 63.7% (inactive) | 19% (inactive) and 16% (inactive) | 17% (inactive) and 21% (inactive) | 18.8% (inactive) and 41.1% (inactive) | 5% (inactive) and 18% (inactive) | 41% (inactive) and 42% (inactive) | 58% (inactive) and 58.1% (inactive) | 20% (inactive) and 8% (inactive) | 50% (inactive) and 49% (inactive) | 74.2% (active) and 72.2% (active)
COc1cc(O)c2c(c1)C(=O)c1cc3c(c(O)c1C2=O)C(OC1OC(C)C(OC)C(O)C1OC)C(OC)C(C)(O)C3=O (stereo not given) | 81% (active) | 98% (active) | 98.8% (active) and 90.6% (active) | 24% (inactive) | 98% (active) | 99.2% (active) and 93% (active) | 20% (inactive) | 98% (active) | 99.5% (active) and 92.3% (active) | 22% (inactive) | 98% (active) | 98.3% (active) and 89.2% (active) | -6% (inactive) | 98% (active) | 99% (active) and 90.5% (active) | 29% (inactive) | 96% (active) | 99.2% (active) and 90.9% (active)
O=C1NC(=O)c2c1cccc2[N+](=O)[O-] | -7% (inactive) | 31% (inactive) and 12% (inactive) | -4.8% (inactive) and 18.4% (inactive) | -20% (inactive) and 2% (inactive) | 4% (inactive) and 8% (inactive) | -4% (inactive) and 25% (inactive) | -2% (inactive) and 0% (inactive) | 0% (inactive) and 8% (inactive) | 9.25% (inactive) and -3.15% (inactive) | -5% (inactive) and 0% (inactive) | -6% (inactive) and -5% (inactive) | 45.3% (inactive) and 50.4% (inactive) | 37% (inactive) and -2% (inactive) | -4% (inactive) and 8% (inactive) | -1.4% (inactive) and 20.1% (inactive) | -4% (inactive) and -3% (inactive) | 3% (inactive) and 13% (inactive) | 8.5% (inactive) and 2.2% (inactive)
